Assay outcomes from PubChem.
In the library only some 21% were active in any assay of this set; here they are far more common.
Pf growth 48h: Primary qHTS for delayed death inhibitors of the malarial parasite plastid, 48 hour incubation; 310,000 compounds, 5.9% hits; P. falciparum luciferase growth in erythrocytes, 48 h; AID 504832, 2011; Potency, µM (titrated, usually from 28.7 µM), without a hit: at the highest dose activity change, negative = inhibition, hits mostly inhibitors; active = well fitted inhibition curve with a large enough effect; inconclusive = small, poorly fitted or top-dose-only effect, or another doubt; inactive = no such curve, though single readings can be large or run the other way; also: potency is read from the fitted curve at half-maximal effect; % is scaled to controls: 0 for no effect and ±100 for the full control effect
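Read-out is firefly luciferase luminescence from an integrated reporter in P. falciparum, so falling signal marks reduced parasite growth. Infected erythrocytes were at 2% hematocrit and 0.1% parasitemia (final) in Albumax-supplemented RPMI 1640.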
Shiga inhibitor: A qHTS for Small Molecule Inhibitors of Shiga Toxin; Vero cells, Shiga toxin protein synthesis inhibition reporter; 290,000 compounds, 9.2% hits; inhibition, % at 38.7 µM; in the data active = inhibition mostly above about 28%, no sharp cut-off; inactive = mostly below about 43%; also: 0% is about no effect
Cycloheximide cs: Cycloheximide Counterscreen for Small Molecule Inhibitors of Shiga Toxin; cell reporter, cycloheximide protein synthesis inhibition counterscreen; max response, %; 300,000 compounds, 12% hits; AID 2314, 2010; in the data active = max response mostly above about 13%, no sharp cut-off; inactive = mostly below about 14%; also: read at 38.3 µM for the half of the compounds with a filed dose; 0% is about no effect
Pf growth 96h: Primary qHTS for delayed death inhibitors of the malarial parasite plastid, 96 hour incubation; P. falciparum luciferase reporter growth, 96 h; Potency, µM (highest dose often 28.7 µM), for the others: top-dose activity change, negative = inhibition, usual class: inhibitors; 320,000 compounds, 6.9% hits; AID 504834, 2011; active = well fitted inhibition curve with a large enough effect; inconclusive = small, poorly fitted or top-dose-only effect, or another doubt; inactive = no such curve, though single readings can be large or run the other way; also: potency is read from the fitted curve at half-maximal effect; % is scaled to controls: 0 for no effect and ±100 for the full control effect
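Infected RBCs, 2% Hct / 0.05% parasitemia final; luciferase-reporter P. falciparum; cpd 96 h, 37 C, 5% CO2; luciferase detection reagent; luminescence.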
NS1 inh: qHTS Assay for Inhibitors of Influenza NS1 Protein Function; Potency, µM (series often up to 46.1 µM), without a hit: at the highest dose activity, positive = more growth; 270,000 compounds, 0.4% hits; AID 2326, 2010; also: potency is read from the fitted curve at half-maximal effect; actives are rising curves; nearly all actives have a fitted effect of over 50% in size
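In this qHTS, NS1 from influenza A is expressed in budding yeast, where it slows growth. Cells are switched from glucose to 2% galactose medium (pH 6.0, -URA), treated with compound, and growth recovery is read at OD600.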
SARS PLP yeast: qHTS of Yeast-based Assay for SARS-CoV PLP; S. cerevisiae expressing SARS-CoV PLpro, growth rescue; Potency, µM (titrated, usually from 32.9 µM), for inactives: at the top dose activity, positive = growth rescue, most hits filed as activators; 330,000 compounds, 0.19% hits; also: potency is read from the fitted curve at half-maximal effect; 0% is about no effect; nearly all actives have a fitted effect of over 55% in size
* hit, by the source's call; i = inactive; ? = inconclusive; / = no result given; [ ] = another dose, or the depositor's remark. Unless noted, calls follow the shape of the full dose curve.

SMILES | Pf growth 48h | Shiga inhibitor | Cycloheximide cs | Pf growth 96h | NS1 inh | SARS PLP yeast
COc1cc(N)ccc1-c1cc2ccccc2oc1=O | 59% | 27 | 10 | ? | 25% | 3%
COc1ccc(/C=C/C(=O)C2(O)CCCCC2)cc1 | 0% | 47* | 19* | -9% | -7% | -1%
CCOC(=O)/C(C#N)=C\c1ccc(OC)c(OC)c1 | 2% | -4 | -4 | 11% | 5% | 1%
COc1ccc([C@@H]2[C@@H]3C(=O)N(C(C)(C)C)C(=O)[C@@H]3[C@]3(Cc4ccc(Cl)cc4)C(=O)N(c4ccc(C)cc4)C(=O)N23)cc1 | 13µM* | / | / | 6.6µM* | / | -5%
O=C(NCCCc1ccccc1)c1ccncc1 | 17% | -9 | 9 | / | -9% | 3%
O=C(NCCC(=O)N(CCc1ccccc1)Cc1ccccc1)c1ccc(Br)cc1 | ? | / | / | 13µM* | / | /
CC(=O)Nc1ccc(NC(=O)c2sc3nc4n(c(=O)c3c2C)CCCCC4)cc1 | -10% | 12 | -1 | ? | / | 0%
CCCCc1nc2ccccc2[nH]1 | 19% | -15 | 9 | 14% | -6% | -2%
COc1ccc(O)c(C(=O)CC(=O)c2ccccc2)c1 | 401% | 88 | 43* | 418% | -168% | -22%
C/C(=N\NC(=O)CNc1cccc(C(F)(F)F)c1)c1cccs1 | 3% | 14 | 7 | 33% | / | 0%
Cc1noc(C)c1CSCC(=O)Nc1nc2ccccc2s1 | 17% | 8 | 21* | ? | 0% | -6%
c1ccc(-c2ncc3ccccn23)cc1 | ? | 59 | 15* | ? | 7% | 0%
Cn1c(SCC(=O)c2ccccc2)nnc1-c1cnccn1 | 106% | 59 | 27* | 8.3µM* | -15% | -7%
CCOc1ccc2oc(C(=O)Nc3ccc(N4CCOCC4)cc3)c(C)c2c1 | -19% | -4 | 0 | ? | 9% | /
CCOC(=O)[C@H]1[C@H]2COc3ccccc3[C@@H]2N2C(=O)c3cc(C)ccc3NC(=O)[C@@]12C | ? | / | / | 13µM* | / | -6%
c1ccc(CSCc2cn3ccccc3n2)cc1 | 189% | 112* | 47* | 185% | / | 0%
O=C(/C=C/c1ccco1)N1CCc2ccccc21 | 275% | 59* | 29* | i | / | -13%
COc1ccccc1N1CCN(/N=C/c2cccc(OC)c2O)CC1 | 171% | 3 | 11 | -18% | 5% | 1%
Cc1cccnc1CCNCc1c(C(=O)N2C[C@@H](C)O[C@@H](C)C2)nc2ccc(Cl)cn12 | 10µM* | -8 | 6 | -5% | 5% | 0%
Cc1cc2oc(C(=O)NCc3ccccc3)cc(=O)c2cc1C | -6% | 14 | -6 | ? | 0% | -1%
O=C(O)CN1C(=O)/C(=C\C(Br)=C\c2ccccc2)SC1=S | ? | 22 | -2 | 3% | -43% | 0%
O=c1[nH]c(-c2cccnc2)nc2sc(-c3ccccc3)cc12 | 99% | 13 | 11 | 57% | 3% | 2%
O=C(NCc1cccnc1)C1CCCN(S(=O)(=O)c2cccc3nsnc23)C1 (configuration not stated) | -6% | -22 | -6 | 10µM* | -2% | 22%
O=C(NC1CCCCCC1)C1CCN(S(=O)(=O)c2c(Cl)cccc2Cl)CC1 | ? | / | / | -28% | / | 7%
O=c1c2ccccc2[nH]c2ccc(F)cc12 | ? | -6 | 10 | 3% | / | -22%
SMILES | Pf growth 48h | Shiga inhibitor | Cycloheximide cs | Pf growth 96h | NS1 inh | SARS PLP yeast
CCCCCCN1C=CC(=C/C=C(\C#N)C(=O)OCC)C=C1 | 10µM* | -23 | 4 | 13µM* | 11% | -2%
COCCNC(=O)C(c1ccncc1)N(C(=O)Cn1nnc2ccccc21)c1ccc(OC)cc1 (configuration not stated) | -8% | -10 | -3 | -27% | -5% | 1%
Clc1ccc(CNCc2cccs2)c(Cl)c1 | -6% | -11 | -1 | 27% | 0% | 15%
COc1ccc(C(C)NC(=S)NC2CCCC2)cc1OC (configuration not stated) | 1.9µM* | -11 | -4 | ? | 4% | 3%
Cc1ccc(CN2CC(=O)N3[C@H]4c5cc(C)ccc5OC[C@@H]4[C@H](c4ccccc4)[C@]3(C)C2=O)cc1 | 5.9µM* | / | / | 96% | / | -15%
COc1ccc([C@@H]2[C@@H]3C(=O)N(C(C)(C)C)C(=O)[C@@H]3[C@]3(Cc4ccccc4)C(=O)N(c4ccc(OC)cc4)C(=O)N23)cc1 | ? | / | / | ? | / | 7%
COc1ccccc1CCNC(=O)c1cccc(S(=O)(=O)NCc2ccccc2)c1 | ? | / | / | 5% | / | /
CNc1ccc(Br)cc(C(=O)/C=C/c2cc(OC)ccc2OC)c1=O | ? | 19 | 6 | -104% | ? | ?
CCS(=O)(=O)N1CCC(NC(=O)C(Cc2ccc(OC)c(OC)c2)NC(C)=O)CC1 (configuration not stated) | 64% | / | 7 | 4% | 0% | 2%
COc1ccc(CNC(=S)N/N=C/c2ccc(OC)c(OC)c2)cc1 | 28% | 17 | 21* | 19% | 4% | 0%
O=C(/C=C/c1ccc(F)cc1)c1ccccc1Br | 0% | 35 | 20* | ? | -28% | -94%
O=[N+]([O-])c1cccc(N/N=C/c2cccc3ccccc23)c1 | 62% | 42* | 30* | -76% | -21% | -48%
O=C(COC(=O)c1ccc(Cl)nc1)Nc1ccccc1OC(F)F | -7% | -22 | 10 | -4% | / | -12%
CCNC(=O)C1CC(=O)N(Cc2ccc(F)cc2)C(=Nc2ccc(OC)cc2)S1 (configuration not stated) | 7.4µM* | -14 | -2 | ? | -4% | -2%
Cc1[nH]c2ccccc2c1-c1csc(NC(=O)CSCCO)n1 | 31% | 37 | 22 | 1% | 2% | 1%
O=c1c2cnn(-c3ccccc3Cl)c2ncn1Cc1cccnc1 | ? | -17 | -3 | 13µM* | -7% | -4%
Cc1ccc(C(C(=O)NC2CCCCC2)N(C(=O)Cc2c[nH]c3ccccc23)c2ccccc2)o1 (configuration not stated) | 9.3µM* | -1 | -2 | ? | 7% | 0%
COc1ccc(S(=O)(=O)N2CCOCC2)cc1NC(=O)c1ccc(Cl)cc1 | -12% | / | / | 8.3µM* | / | /
COc1ccccc1NC(=S)NCCc1ccc(OC)c(OC)c1 | 2.6µM* | -12 | 6 | 4.7µM* | -6% | -1%
COc1ccc(-c2cc(=O)c3c(O)cc(O[C@H]4OC(COC5OC(C)C(O)C(O)[C@H]5O)C(O)C(O)C4O)cc3o2)cc1O (some centres not stated) | -16% | / | / | ? | / | /
O=C(C/C=N/OCc1c(Cl)cccc1Cl)c1ccc(Cl)cc1 | ? | 17 | 16 | 0% | 2% | -3%
